The text below walks through data of PubChem BioAssay AID720541 (National Center for Advancing Translational Sciences (NCATS), 2013).

Each structure is given as a SMILES string. Hit rate of the full screen: of about 1,300 compounds, about 420 (32%) were called active. About 32% were inconclusive and are not listed. Calls come from the whole dose curve; as a rule, active = well fitted inhibition curve with a large enough effect; inconclusive = small, poorly fitted or top-dose-only effect; inactive = no such curve, though single readings can be large or run the other way. The list shows a part of the results. Entries that show only a call come without a potency.
Potency is the fitted concentration of half-maximal effect.

For the assay, the target named is C-terminal-binding protein 1 (Homo sapiens) (UniProt Q13363). Kind of assay: qHTS for Inhibitors of the Phosphatase Activity of Eya2: Carboxyl-terminal binding protein (CtBP) Counterscreen for Cherry-picked Compounds. Note: nearly all actives have a fitted effect of over 65% in size. The following applies: purified protein-protein binding, AlphaScreen, 3 h; series mostly up to 46.1 µM. From the text: The Eya protein family is an essential co-activator of the Six1 transcription factor. Six1 is a developmental gene that is abnormally re-expressed in a large percentage of breast cancers. This over-expression plays a causal role in the initiation and metastatic development of breast cancers. The Eya family of protein is also found to contain a unique HAD phosphatase domain with protein tyrosine phosphatase activity which can potentially play a role in Six1-mediated breast tumorigenesis. Recently, Eya2 is found to dephosphorylate the histone variant H2AX and direct cells towards DNA repair instead of apoptosis in the event of DNA damage.
A 1536 well format, fluorescence based qHTS assay was developed and used to target the phosphatase activity of Eya2 (AID 488837). In addition, a CtBP counterscreen was developed using the AlphaScreen technology to evaluate compound selectivity to target […]. The data herein reports the activity of the cherry-picked compounds against the CtBP AlphaScreen. Compounds that are active or have > 100 fold selectivity vs. the Eya2 activity were excluded for further characterization. Inactivity is the desired outcome for the CtBP counterscreen.
NIH Chemical Genomics Center [NCGC]
NIH Molecular Libraries Probe Centers Network [MLPCN]
Assay Submitter (PI): Rui Zhao, University of Colorado Denver
Four microliters of reagent (25 nM GST-E1A, 25 nM CtBP-6x HIS) was dispensed in a 1536 well Greiner plates. Twenty-three nanoliter of test compounds (final concentration of 2.5 nM - 46 uM) and positive control E1A peptide inhibitor (final concentration of 0.14 nM - 4.6 uM) were added to the plates using the Kalypsys pintool equipped with a 1536 pin head. The plates was then incubated at room temperature for 2 hours followed by addition of 1 uL Alpha bead donor / acceptor mix (20 ug/mL final concentration). The assay plates were incubated for additional 1 hour at room temperature and protected from light. The AlphaScreen signal was obtained using the PerkinElmer EnVision plate reader using the 680 nm excitation and 520 - 620 nm emission filters. The data was normalized to the E1A peptide inhibitor for maximum inhibition and DMSO treated wells as negative control.
In general terms: qHTS replaces the single test concentration by a dilution series.
With `Cc1ccc2c(C)c3ccc4ccccc4c3c[n+]2c1`, the Potency is 13.5 µM (active). As for `COC(=O)C1=C(c2ccc(F)cc2OCc2ccccc2)C[C@@H]2CC[C@H]1N2C(=O)NCc1ccc(N(C)C)cc1`, the Potency was 10.7 µM (active).

In the case of `C=CCN1C(=O)/C(=C/c2ccc(Br)s2)C(=O)NC1=S`, the Potency entry was “inactive”. For `CCC(COC(=O)c1cc(OC)c(OC)c(OC)c1)(c1ccccc1)N(C)C` (stereo not drawn), the Potency result is “inactive”. In the case of `CNc1ccc2nc3ccccc3[n+](C)c2c1` it was 8.49 µM (active); in that of `CC(N)[C@H](O)c1ccc(O)c(O)c1` (stereo partly drawn), “inactive”. Turning to `O=C(O)c1cc[c]([Sb](=[O])([OH])[OH])cc1[N+](=O)[O-]`, the Potency result is “inactive”.

With `CCOC(=O)CCCc1cc[c]([Sb](=[O])([OH])[OH])cc1`, the Potency entry is “inactive”.

Take `Cc1ccc(/C=C2\C(=O)NC(=S)N(c3cccc(F)c3)C2=O)o1`: the Potency entry is “inactive”. On to `CCOC(=O)c1cc2c(cn1)[C@@H](CCO)NC2`, for which the Potency entry was “inactive”. On to `Cc1c(C(=O)c2cccc3ccccc23)c2cccc3c2n1[C@H](CN1CCOCC1)CO3`, for which the Potency result was “inactive”. In the case of `COC(=O)C1=C(C)NC(C)=C(C(=O)OC)C1c1ccccc1[N+](=O)[O-]` it was 10.7 µM (active); in that of `Cc1cc(/C=C2\C(=O)NC(=O)N(c3ccc(Br)cc3)C2=O)c(C)n1-c1cc(C(=O)O)cc(C(=O)O)c1`, “inactive”; in that of `N[C@@H](Cc1cc(I)c(O)c(I)c1)C(=O)O`, 8.49 µM (active). In the case of `CCOc1ccc(N2C(=O)/C(=C/c3ccc(C)o3)C(=O)NC2=S)cc1` it was “inactive”; in that of `COc1ccccc1N1CCN(CCc2c[nH]c3cc4c(cc23)OCO4)CC1`, 13.5 µM (active).

With `COC1C(O)C(C)OC(OC2C(Oc3cccc4c(O)c5c(=O)oc6ccc(C)c7c(=O)oc(c34)c5c67)OC(C)C(O)C2O)C1O` (stereo not drawn), the Potency entry was “inactive”. In the case of `O=C1NC(=S)NC(=O)C1=Cc1ccc(Br)s1` it was “inactive”; in that of `C=C1C(=O)O[C@@H]2C[C@@H](C)[C@@H]3C=CC(=O)[C@@]3(C)[C@@H](OC(=O)CC(=O)O[C@H]3[C@@H]4C(=C)C(=O)O[C@@H]4C[C@@H](C)[C@@H]4C=CC(=O)[C@]43C)[C@H]12`, 8.49 µM (active); in that of `C[C@H]1CCC[C@H](O)CCCCCc2cc(O)cc(O)c2C(=O)O1`, “inactive”. As for `O=C(Cc1ccccc1)c1ccccn1`, the Potency is 10.7 µM (active). For the compound `Cc1c(N=Nc2c(O)[nH]c(=O)[nH]c2=O)c(=O)n(-c2ccccc2)n1C`, the Potency was 2.13 µM (active). Take `O=C1NC(=O)N(c2ccc(Br)cc2)C(=O)/C1=C/c1ccsc1`: the Potency result was “inactive”.

In the case of `CN(C)S(=O)(=O)c1ccc(C(=O)NNc2nc(-c3ccccc3)c3cc(Br)ccc3n2)cc1`, the Potency was 8.49 µM (active). Turning to `CN(C)c1ccc(N=Nc2ccccc2)cc1`, the Potency is 4.78 µM (active). In the case of `Cc1nc2ccccc2c(=O)n1-c1ccc(Cl)cc1[N+](=O)[O-]` it was “inactive”; in that of `CN(C)c1ccc(C=C2C=CC=C2)cc1`, “inactive”; in that of `CCOc1cc2c(cc1OCC)-n1cccc1C(c1ccc(F)cc1)NC2` (stereo not drawn), “inactive”.

With `COc1ccc(-c2cc(=NCCC(=O)O)c3cc(C)ccc3o2)cc1`, the Potency was 10.7 µM (active). Consider `COC(=O)C1=C(c2cccc(OCc3ccccc3)c2)C[C@@H]2CC[C@H]1N2C(=O)NCCCc1ccccc1`, for which the Potency entry is “inactive”.

For `COc1cccc2c1C(=O)c1c(O)c3c(c(O)c1C2=O)C[C@@](O)(C(=O)CO)C[C@@H]3O[C@H]1C[C@H](N)[C@H](OC2CCCCO2)[C@H](C)O1` (stereo partly drawn), the Potency is 7.57 µM (active). In the case of `O=C1NC(=O)N(c2ccc(Cl)cc2)C(=O)/C1=C\c1ccc(Sc2nc3ccccc3[nH]2)o1` it was “inactive”; in that of `O=C(O)CCCOc1ccc(Cl)cc1Cl`, “inactive”.
